Only a selection was taken, and hits are over-represented in it overall.
FECH inh = inhibitors of human ferrochelatase; P22830; purified FECH, Ni-mesoporphyrin absorbance 550 nm; calls only at 10 µM (by protocol); actives 3.3% (n = 20,000);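 active = enzyme reaction rate more than 3 SD below the solvent-only control wells on the same plate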;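 also: lower slope than DMSO wells means FECH inhibition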
Target sequence (P22830 whole entry, looked up): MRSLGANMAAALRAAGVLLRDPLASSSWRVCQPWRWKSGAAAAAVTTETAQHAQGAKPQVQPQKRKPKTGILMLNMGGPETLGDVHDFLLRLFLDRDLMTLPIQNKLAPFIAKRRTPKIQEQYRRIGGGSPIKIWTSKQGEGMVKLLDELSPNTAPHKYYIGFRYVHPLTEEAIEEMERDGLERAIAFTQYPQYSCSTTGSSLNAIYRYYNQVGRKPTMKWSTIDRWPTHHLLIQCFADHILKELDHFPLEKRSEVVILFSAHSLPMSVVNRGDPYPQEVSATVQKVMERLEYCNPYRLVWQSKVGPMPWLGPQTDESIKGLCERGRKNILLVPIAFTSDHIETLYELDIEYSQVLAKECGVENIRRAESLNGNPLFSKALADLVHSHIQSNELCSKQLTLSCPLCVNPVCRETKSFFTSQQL
Numbers without * were called inactive; i = inactive; + = active, no number.

SMILES	FECH inh
Cc1cccc(N(CC(=O)N(C)Cc2n[nH]c3c2CCCCC3)S(C)(=O)=O)c1	i
O=C(CN1CCCN(Cc2ccc(Cl)cc2)S1(=O)=O)Nc1ccc(F)cc1	i
O=C(NCc1cccnc1-n1ccnc1)c1c[nH]c2ccccc12	i
CCS(=O)(=O)N1CCN(c2cc(-c3ccc(C)cc3)ncn2)CC1	i
COCCN1CCC(C(=O)NCc2nc(C)c3c(n2)CCCC3)C1 (stereo not given)	i
CCN(CC)C1CCN(Cc2cc3ccc(Cl)cc3[nH]c2=O)C1 (stereo not given)	i
CC(C)CNC(=O)c1nc[nH]c1C(=O)NCC(C)(C)C	i
COCCN(Cc1cccs1)C(=O)c1coc2c1C(=O)CCC2	i
O=C(Nc1ccccc1F)c1nc(N2CCCC2)c2oc3ccccc3c2n1	i
CS(=O)(=O)Nc1nc2n(n1)C(c1ccccc1Cl)C=C(c1ccc(Br)cc1)N2 (stereo not given)	i
CCOC(=O)CCC(=O)Nc1cc(C)nn1-c1ncnc2c1cnn2-c1cccc(C)c1C	i
COc1ccc(Nc2nc(NCCO)nc3c2cnn3-c2ccccc2)cc1	i
CCOc1ccccc1NC(=O)CN1CCCN(Cc2cccc(C)c2)S1(=O)=O	+
CCN1CCN(Cc2cc(=O)n3[nH]c(-c4ccc(C(C)(C)C)cc4)nc3n2)CC1	i
O=c1c2c(nc3nc(CNc4ccccc4)[nH]n13)CCC2	+
COc1ccc(NCc2cc(=O)n3[nH]c(NCc4ccc(F)cc4)nc3n2)cc1	i
CCOc1ccc(N(Cc2nc3nc(C)cc(C)n3n2)C(=O)c2cccc(C)c2)cc1	i
CCOc1ccc(S(=O)(=O)NCCn2c(-c3ccc(C)cc3)nc3cccnc32)cc1	+
Cc1nc2nc(Cc3cccc(F)c3)[nH]n2c(=O)c1C	i
CCc1nc(OCC(=O)NCc2ccc(C)cc2)c2c(-c3ccc(F)cc3)noc2n1	i
Cc1cc(C)n(-c2cc(Nc3ccc(Cl)cc3)ncn2)n1	i
NS(=O)(=O)c1ccc(CCNC(=O)CCn2cnc3c([nH]c4ccc(F)cc43)c2=O)cc1	i
CC(C)(C)CNC(=O)c1nc[nH]c1C(=O)NCc1ccccc1	i
CCOC(=O)c1c(NC(=O)c2ccc(N3C(=O)CCC3=O)cc2)sc2c1CCN(C(C)C)C2	+
COc1ccc(Cl)cc1NC(=O)c1nc2ccccc2n(C)c1=O	i
SMILES	FECH inh
Cc1cccc(-c2nc3nc(CN4CCN(c5ccccc5)CC4)cc(=O)n3[nH]2)c1	i
O=C1c2ccccc2C(=O)N1c1nc2n(n1)C(c1ccccc1)C=C(c1ccccc1)N2 (stereo not given)	i
O=C(NCc1ccccn1)c1nc[nH]c1C(=O)NCc1cccc(C(F)(F)F)c1	+
Cc1cc(NC(=O)CC(C)(C)C)n(-c2ncnc3c2cnn3-c2cccc(Cl)c2)n1	i
CCOc1ccc(CNC(=O)CN2C(=O)CN(C)C(=O)c3ccccc32)cc1OC	i
COCc1nnc(C(=O)N2CCC(C(=O)OC)(c3ccccc3)C2)o1 (stereo not given)	i
CCC(=O)Nc1cccc(C(=O)NCc2nnc(C)o2)c1	i
CCc1c(C)nc2ncnn2c1Sc1ccc(NC(=O)Nc2cc(OC)cc(OC)c2)cc1	i
Cc1cc(N(C)C)nc(N2CCN(S(=O)(=O)c3ccc(Cl)cc3)CC2)n1	i
Cc1cc(N(C)C)nc(N2CCN(S(=O)(=O)c3ccc(F)cc3)CC2)n1	+
CN(Cc1ccccc1)Cc1cc(=O)n2[nH]c(-c3ccc(C(C)(C)C)cc3)nc2n1	i
CSc1nnc(CC2CCN(C/C=C/c3ccco3)CC2)n1C	i
CCCc1c(C)nc2ncnn2c1Sc1ccc(NC(=O)c2cc(OC)c(OC)c(OC)c2)cc1	i
CC(C)c1ccc2cc(C(=O)N3CCCC(CCN)C3)[nH]c2c1 (stereo not given)	i
Cc1ncc(-c2c(-c3ccccc3)ncn2CCN2CCCOC2=O)[nH]1	+
COCc1cc(CN(C)c2ncnc3[nH]ccc23)[nH]n1	i
Cc1ccc(F)cc1-c1n[nH]c(CCc2ccccc2)n1	i
O=C(O)c1cccnc1CN(Cc1ccccc1)[C@@H]1CCCC[C@H]1O	i
COc1ccc(CN2CCCN(CC(=O)Nc3ccc(C)cc3Cl)S2(=O)=O)cc1	i
Cc1nsc(NC(=O)NC2CCOCC2)n1	i
O=C(NC1CC1)C1CNCCN1C(=O)c1cccc2cnccc12 (stereo not given)	i
CCc1cc(Sc2ccc(NS(=O)(=O)c3ccc(OC)cc3)cc2)n2ncnc2n1	i
O=C(CCC(=O)N1CCN(CC2CCCO2)CC1)NC1CCCC1 (stereo not given)	+
CC(=O)c1ccc(NC(=O)CN2CCCN(Cc3ccccc3)S2(=O)=O)cc1	i
CCN1C(SCC(=O)Nc2cccc(C(F)(F)F)c2)=NS(=O)(=O)c2ccccc21	+
SMILES	FECH inh
CN(CCOc1ccccc1)c1ncnc2[nH]ccc12	+
CCOC(=O)c1ccccc1NC(=O)CN1CCN(Cc2ccccc2C)S1(=O)=O	i
CCn1c(CNS(=O)(=O)c2ccc(C(C)(C)C)cc2)nc2cccnc21	i
COc1ccccc1NCc1cc(=O)n2[nH]c(-c3ccccc3C)nc2n1	i
CCN(CC)CCCNC(=O)C1CCN(c2ccc(-c3cccc(C)c3)nn2)CC1	+
CCCC(C)CN1CCC(n2cc(-c3ccccc3)nn2)CC1 (stereo not given)	i
COc1ccc(Cl)c(CN2CCN(c3ncc(F)cn3)CC2)c1F	i
CCOc1c(Nc2ccc(C)cc2C)c(=O)c1=O	i
COC(=O)c1[nH]nc2c1C(c1ccc3c(c1)CC(C)(C)O3)CC(=O)N2 (stereo not given)	i
Fc1ccc(Nc2nc(N3CCCC3)nc3c2cnn3-c2ccccc2)cc1	i
O=C(c1cccs1)N1CC[C@@H](c2ccc3ccccc3c2)[C@H](O)C1	+
CCOC(=O)CNc1ccccc1C(=O)N1CCCC1c1c(C)noc1C (stereo not given)	i
CC(=O)Nc1ccc(Nc2nc(C)cc(N3CCCCC3)n2)cc1	i
O=C(NCc1ccccc1)N1CCC(n2cc(-c3ccc(F)cc3)nn2)CC1	i
O=C(Nc1cccc(Br)c1)N1CCC(n2cnc3cccnc32)CC1	i
Cc1cc(C)n(CC(C)NCc2n[nH]c3c2CCC3)n1 (stereo not given)	i
CCS(=O)(=O)NCCn1c(-c2ccc(C)cc2)nc2cccnc21	i
O=C(NCCc1cnc2ccccn12)c1ccccc1C1CCNC1 (stereo not given)	i
COc1ccccc1CNc1nc2nc(CN3CCN(c4ccccc4)CC3)cc(=O)n2[nH]1	i
COc1ccc(CN2CCC3(CC2)N=C(c2ccc(Cl)cc2)NC3=O)cc1	i
CCc1c(C)nc2ncnn2c1Sc1ccccc1NC(=O)c1cccc(C)c1	i
Cc1cccc2[nH]c(CCNC(=O)c3cc(C(C)C)on3)nc12	i
COc1ccc(CNC(=O)CSc2cc(N3CCCCC3)ncn2)cc1	i
Cc1ccc(C)c(NS(=O)(=O)c2cc(C(=O)N3CCCC3)cs2)c1	+
